INS-1E GSIS act – primary screen for activators of insulin secretion dependent on glucose, INS-1E cells, GLuc reporter luminescence | INS-1E GLuc reporter insulin secretion, 2-3 h | activation, % at 16.6 µM | 370,000 compounds, 0.61% hits;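 active means lowest replicate activation of at least 40%, so every replicate reaches that level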;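 further: 0% = median of neutral control wells and 100% = median of IBMX positive control wells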
Vif inh – HIV Vif inhibition; 340,000 compounds, 0.35% hits; inhibition, % at 7.49 µM; AID 602346; HEK293T cells, Vif self-association by quenched fluorescence, imaging, 24 h; in the data active means inhibition above about 50%, passing the limit was not always enough
Neddylation inh – cullin neddylation inhibition; P61081+Q13564; TR-FRET cullin neddylation, biochemical; inhibition, % at 25 µM; 360,000 compounds, 0.58% hits; AID 651699; in the data active means inhibition above about 36%
dFosB act-1 – enhances mouse delta FosB homodimer DNA binding; purified delta FosB, TAMRA-CDK5 oligo fluorescence polarization; percent of positive-control signal above neutral wells; P13346; activation, % at 25 µM; AID 493131; 340,000 compounds, 0.99% hits;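 active means mean activation above about 17%, with every replicate also reaching it, limit read from the data, passing the limit was not always enough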
Target sequence (P13346 whole entry, looked up): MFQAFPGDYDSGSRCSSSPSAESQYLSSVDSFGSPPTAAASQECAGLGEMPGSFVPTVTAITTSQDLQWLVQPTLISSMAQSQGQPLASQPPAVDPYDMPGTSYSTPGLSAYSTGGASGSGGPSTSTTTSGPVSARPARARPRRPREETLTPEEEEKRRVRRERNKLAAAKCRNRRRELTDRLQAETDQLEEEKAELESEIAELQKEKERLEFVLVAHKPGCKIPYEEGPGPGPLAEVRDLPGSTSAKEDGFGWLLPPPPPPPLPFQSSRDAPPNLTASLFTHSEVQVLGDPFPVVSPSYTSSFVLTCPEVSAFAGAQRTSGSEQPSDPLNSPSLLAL
A1 inh – inhibitors of the anti-apoptotic protein A1, read as caspase activation; MEF A1-2A-BIM cells, Caspase-Glo 3/7 luminescence, 3 h; percent of clofoctol response, vehicle zero; caspase activation, % (no concentration beside the values); 330,000 compounds, 0.066% hits;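 active means over half of replicate activation scores above 10%, or exactly half above 10 with the replicate mean above 10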
dFosB act-2 – activators of mouse delta FosB homodimer DNA binding; purified delta FosB, TAMRA-CDK5 oligo fluorescence polarization; normalised: neutral wells 0, positive control 100; shares compounds with dFosB act-1; 2,400 tested, under 10 active; activation, % at 24.9 µM;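 active means highest replicate activation at or above 34% and every replicate reaching that threshold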;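 further: higher polarization means more probe DNA bound by delta FosB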
* = called active by the depositor. Rows were chosen to be rich in hits. Some 1.9% of all compounds tested hit in one or more screens of this group.

How did CCOC(=O)c1c(C)c(C(=O)OCC)n(C)c1C do in these assays?
INS-1E GSIS act: 39.2; Vif inh: -5.2; Neddylation inh: -6.3; dFosB act-1: -8.5; A1 inh: 0.1

What do the screens show for `Nc1nonc1-n1nnc(C(=O)N/N=C/c2ccccc2Cl)c1COc1ccc(F)cc1`?
INS-1E GSIS act: 11.4; Vif inh: -6.5; Neddylation inh: 8.2; dFosB act-1: 26.8*; A1 inh: 0.4; dFosB act-2: 1.7

How did COCC(=O)Nc1ccc2c(c1)C(=O)N(C)[C@H]1CC[C@H](CC(=O)NCCc3ccncc3)O[C@@H]1CO2 do in these assays?
INS-1E GSIS act: -6.8

Results for COc1ccc(N(C(=O)c2snc(C(N)=O)c2N)C(C(=O)NC2CCCC2)c2cccs2)cc1OC (stereo not drawn) ?
INS-1E GSIS act: 1.0; Vif inh: 9.0; Neddylation inh: 28.9; dFosB act-1: 36.7*; A1 inh: 0.5; dFosB act-2: 1.5

Results for O=Cc1sc(N2CCOCC2)nc1-c1ccccc1 ?
A1 inh: 1.0

How did COc1cc(S(=O)(=O)NCc2ccncc2)c(OC)cc1Br do in these assays?
INS-1E GSIS act: 12.2; Vif inh: -13.5; Neddylation inh: -8.0; dFosB act-1: -6.8; A1 inh: 0.0

What do the screens show for `C[C@@H]1CN([C@@H](C)CO)S(=O)(=O)c2ccc(-c3cccc(F)c3)cc2O[C@@H]1CN(C)CC1CC1`?
INS-1E GSIS act: -6.8

Results for C[C@H](CO)N1C[C@H](C)[C@H](CN(C)S(C)(=O)=O)OCCCC[C@H](C)Oc2ccc(NC(=O)Nc3ccc(F)cc3)cc2C1=O ?
INS-1E GSIS act: -6.0

Results for COc1ccc(NC(=S)NCc2ccc(S(N)(=O)=O)cc2)cc1OC ?
INS-1E GSIS act: 10.0; Vif inh: 2.7; Neddylation inh: -6.4; dFosB act-1: 2.7; A1 inh: -0.8

What do the screens show for `Cc1cccc(-n2nnc(C(=O)NCc3ccco3)c2N)c1`?
INS-1E GSIS act: -7.0; Vif inh: 6.4; Neddylation inh: -3.9; dFosB act-1: 3.8; A1 inh: 0.3

How did O=C(COC(=O)/C=C/c1cccc(Cl)c1Cl)Nc1ccc2[nH]c(=O)[nH]c2c1 do in these assays?
INS-1E GSIS act: -3.0; Vif inh: 5.6; Neddylation inh: -0.7; dFosB act-1: 35.0*; A1 inh: 15.6*; dFosB act-2: 3.5

What do the screens show for `COc1cc(C(=O)Nc2nnc(-c3sccc3C)s2)cc(OC)c1OC`?
Vif inh: 1.7; Neddylation inh: 12.1; dFosB act-1: 16.9*; A1 inh: 0.0; dFosB act-2: 6.4

What do the screens show for `O=C(COc1ccc2ccccc2c1Br)Nc1ncn[nH]1`?
INS-1E GSIS act: 9.5; Vif inh: -5.2; Neddylation inh: -72.5; dFosB act-1: 25.5*; A1 inh: -0.6; dFosB act-2: 5.7

How did O=[N+]([O-])c1ccccc1OCCOc1ccccc1[N+](=O)[O-] do in these assays?
INS-1E GSIS act: 5.3; Vif inh: 2.5; Neddylation inh: -22.8; dFosB act-1: 23.2*; A1 inh: -1.5; dFosB act-2: 0.6

What do the screens show for `COc1ccc(/C=C2\CCn3c2nc2cc(C(=O)O)ccc2c3=O)cc1`?
INS-1E GSIS act: -2.5; Vif inh: -7.8; Neddylation inh: 11.3; dFosB act-1: -1.8; A1 inh: 0.2

How did O=C1[C@H](Oc2ccccc2)[C@@H](c2ccccc2)N1c1ccncc1 do in these assays?
Vif inh: 18.3; Neddylation inh: 4.7; dFosB act-1: 17.7*; dFosB act-2: 2.2

How did CCNC(=O)[C@H]1[C@H](CO)[C@H]2Cn3c(ccc(-c4ccc(OC)cc4)c3=O)[C@@H]1N2CC1CC1 do in these assays?
INS-1E GSIS act: 7.7

Results for C[C@@H]1CN([C@H](C)CO)C(=O)c2cccc(N(C)C)c2O[C@@H]1CN(C)Cc1ccccc1 ?
INS-1E GSIS act: 3.8

How did C#CCOCCOCCOCCNc1nc(N2CCN(C(=O)[C@H](CCCN=C(N)N)n3cc(C(N)[C@H](C)CC)nn3)CC2)nc(N2CCN(C(=O)[C@H](CCCN=C(N)N)n3cc(C(N)[C@@H](C)CC)nn3)CC2)n1 (stereo partly drawn) do in these assays?
Vif inh: 0.5; Neddylation inh: -23.5; dFosB act-1: 21.5*; A1 inh: -0.3; dFosB act-2: -4.7

What do the screens show for `COc1ccc(/C=N/NC(=O)c2ccccc2NC(=O)c2ccco2)c(OC)c1`?
INS-1E GSIS act: 5.6; Vif inh: -2.0; Neddylation inh: 4.2; dFosB act-1: 83.8*; A1 inh: 0.3; dFosB act-2: 1.9

Results for CO[C@@H]1CN(C)C(=O)c2cc(NC(=O)c3ccc4c(c3)OCO4)ccc2OC[C@H](C)N(CC2CC2)C[C@@H]1C ?
INS-1E GSIS act: 2.6

Results for Cc1ccc(NC(=O)c2ccc3nc(N4CCOCC4)sc3c2)c(Cl)c1 ?
INS-1E GSIS act: -7.5; Neddylation inh: 14.9; dFosB act-1: 141.2*; A1 inh: 1.1; dFosB act-2: -0.1

What do the screens show for `COc1cccc(-n2c(SCC(=O)Nc3cc(C)on3)nc3c([nH]c4ccccc43)c2=O)c1`?
INS-1E GSIS act: 9.1; Vif inh: -1.9; Neddylation inh: -10.8; dFosB act-1: 39.2*; A1 inh: 0.1; dFosB act-2: 3.2

What do the screens show for `O=C(Nc1ccc(NC(=O)c2ccco2)c(Cl)c1)c1ccc2c(c1)OCCO2`?
INS-1E GSIS act: 8.2; Vif inh: -14.7; dFosB act-1: 60.3*; A1 inh: -3.4; dFosB act-2: 1.0

Results for COC(=O)c1ccc2[nH]c(CO)c(-c3ccccc3)c2c1 ?
INS-1E GSIS act: -13.8; Vif inh: 4.2; dFosB act-1: 5.4; A1 inh: 1.0

How did CNc1ncc(C(=O)C(C)(C)C)s1 do in these assays?
Vif inh: -28.6; Neddylation inh: -5.3; dFosB act-1: -4.8; A1 inh: -0.8

How did Cc1cccc(NC(=O)Cn2cc(C(=O)C3CC3)c3ccccc32)c1C do in these assays?
INS-1E GSIS act: 0.7; Vif inh: 2.5; Neddylation inh: -8.2; dFosB act-1: 21.2*; A1 inh: 1.0; dFosB act-2: 1.8

What do the screens show for `C[C@H]1CN([C@@H](C)CO)C(=O)c2cc(Br)cnc2O[C@@H]1CN(C)C(=O)c1ccc(F)cc1`?
INS-1E GSIS act: 9.2

What do the screens show for `COc1cccc(C(=O)Nc2ccc3c(c2)OC[C@H](C)N(C(=O)C2CCCC2)C[C@H](C)[C@@H](OC)CN(C)C3=O)c1`?
INS-1E GSIS act: -5.2

What do the screens show for `CCOC(=O)CSc1nnc(NC(=O)c2ccc3c(c2)OCO3)s1`?
INS-1E GSIS act: 2.4; Vif inh: 5.1; Neddylation inh: 29.2; dFosB act-1: 40.8*; A1 inh: -1.7; dFosB act-2: 1.3

Results for C[C@@H]1CCCCO[C@H](CN(C)C(=O)C2CCCCC2)[C@H](C)CN([C@@H](C)CO)C(=O)c2cc(NS(=O)(=O)c3ccc(Cl)cc3)ccc2O1 ?
INS-1E GSIS act: -12.0

Screening data as filed in PubChem BioAssay.
